Where “and” joins values, the source holds several entries; their conditions need not be identical. Identical values can stand only once. About 83,000 compounds went through this panel and 20% of them were active in at least one assay; those are over-represented in the sample as a whole.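 Interpretation: 100, growth as untreated; towards 0, rising growth inhibition; 0, no net growth; 0 to -100, cell death. Compounds scoring below 10 were considered active.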 Calls of active or inactive are those of the source.
tested on: NCI-H23 lung; test: NCI-60 one-dose screen, 48 h (100 = growth as untreated, 0 = no growth, -100 = all killed); conditions: 10 µM unless noted
Protocol: Growth inhibition of the NCI-H23 human Non-Small Cell Lung tumor cell line is measured as a screen for anti-cancer activity. Cells are grown in 96 well plates and exposed to the test compound for 48 hours. Compounds are tested at a single concentration, which is 10^-5 M for most compounds. The reported endpoint is percent growth (GI% or GIPRCNT), where numbers from 0 - 100% represent growth inhibition, and numbers from -100% - 0 represent cell death. For example, a value of 40 represents 60% growth inhibition. A value of 0 means no net growth occurred over the course of the experiment. A value of -40 indicates 40% of cells at the beginning of the experiment died by the end of the experiment. A value of -100 means all cells are dead at the end of the experiment.
NCI-60 Human Tumor Cell Lines Screen was performed using the standard one-dose NCI protocol, which is described in more detail at https://dtp.cancer.gov/discovery_development/nci-60/default.htm.
Compounds with GIPRCNT values below 10 were considered active. Activity score was based on GIPRCNT using the following formula: […]
Score is 0 for GIPRCNT values of 100 or above, 50 for GIPRCNT values of 0, and 100 for GIPRCNT values of -100.

Row | Compound | growth
1 | COc1ccc(C(=O)/C=C/c2ccc3c(c2)OCCO3)cc1S(N)(=O)=O | 73% (inactive)
2 | CS(=O)(=O)Nc1cccc(-n2c(COc3ccc(OC(F)(F)F)cc3)nc3ccccc32)c1 | 84.7% (inactive) and 104% (inactive)
3 | C=CC[n+]1cccc2c3ccccc3ccc21 | 27.4% (inactive)
4 | CN(C)c1nc(NCCNS(=O)(=O)c2ccc(C(=O)/C=C/c3ccc(F)cc3)cc2)nc(N2CCOCC2)n1 | 50.9% (inactive)
5 | CC[C@]12C=CCN3CC[C@]4(C(=C(C(=O)OC)C1)Nc1cc(OC)c([C@@H]5[C@H]6O[C@H]6[C@@]6(CC)CC(C(=O)OC)=C7Nc8cc(OC)ccc8[C@@]78CCN5[C@@H]68)cc14)[C@@H]32 | 41.8% (inactive)
6 | CC1=C(C)C(=O)C(N2CCSCC2)=CC1=O | 93.9% (inactive)
7 | CC1(C)CC(=O)C2=C(C1)OC(N)=C(c1nc3ccccc3[nH]1)C2c1ccc(Cl)cc1 (stereo not given) | 46.5% (inactive) and 106% (inactive)
8 | O=c1[nH]c2ccccc2cc1COc1ccc(Nc2nccc(-c3ccc(Cl)cc3)n2)cc1 | 95.9% (inactive)
9 | CCN1C(=O)N(CC)C2NNC(Sc3c(C(=O)O)c4ccccc4n(CC(C)C)c3=O)=NC21 (stereo not given) | 10.7% (inactive)
10 | OC1CCC(Cn2c(C(F)(F)F)cc3c(Cl)ncnc32)CC1 (stereo not given) | -26% (active)
11 | O=C1Nc2ccc(F)cc2/C1=C/C(=O)c1cc2ccccc2oc1=O | 96.1% (inactive)
12 | O=C1/C(=C/C=C/c2ccco2)SC(=S)N1CC(=S)C1C=CS(=O)(=O)C1 (stereo not given) | 83.1% (inactive)
13 | Cc1nc(N)ncc1-c1ccc2ncnc(N3CCc4cc(F)c(Cl)cc43)c2c1 | 84.3% (inactive)
14 | C#CCN(C)CCCOc1ccc(N(C)C(=O)c2cc(C(C)C)c(O)cc2O)cc1Cl | 12.3% (inactive)
15 | Cc1[nH]nc2ccc3nc(-c4cn[nH]c4C(F)(F)F)c4c(c3c12)CCCC4 | -8.3% (active)
16 | COc1cc(C2CC(c3ccc(C(F)(F)F)cc3)=Nc3c(N)nc(N)nc3N2)ccc1Oc1nc(Nc2ccc(F)cc2)nc(N(C)C)n1 (stereo not given) | 82.2% (inactive)
17 | COc1ccccc1NC(=O)N/N=C/c1c[nH]c2ccccc12 | 0.507% (active)
18 | COC(=O)c1cc(C(=O)CBr)n2c1ccc1c3ccccc3ccc12 | 51.4% (inactive)
19 | O=C(Cn1c(-c2ccccc2)nc2ccccc21)N=Nc1c(O)[nH]c2ccc(Cl)cc12 | 20.8% (inactive)
20 | Cc1nn(-c2ccccc2)c2nc(C)n(C(=O)N/N=C/c3ccccc3)c(=O)c12 | 99.7% (inactive)

Row | Compound | growth
21 | COc1ccc(CCC2NCCc3c(Br)c4c(c(OC)c32)OCO4)cc1 (stereo not given) | -24.7% (active)
22 | O=C(N=Nc1c(O)[nH]c2ccc(Cl)cc12)c1ccc2nc(-c3ccc(Cl)cc3)[nH]c2c1 | -71.5% (active)
23 | O=C1Nc2cc(-c3ccc(NS(=O)(=O)c4ccc(F)c(Cl)c4)cc3)ccc2/C1=C/c1ccc[nH]1 | -25.5% (active)
24 | O=C(Cn1c(/C=C/c2ccc([N+](=O)[O-])cc2)nc2ccccc2c1=O)Nc1ccccc1 | 54.9% (inactive)
25 | O=C(NNC(=S)NCCc1ccccc1)c1ccc(OCc2nc3ccc(Cl)cc3[nH]2)cc1 | 66.3% (inactive)
26 | c1n[nH]cc1-c1nc2ccc3cn[nH]c3c2c2c1CCCC2 | 90.2% (inactive)
27 | COc1ccc(NC(=O)Cn2c(/C=C/c3cccc(OC)c3)nc3ccccc3c2=O)cc1 | 40.8% (inactive)
28 | COc1cc2cc(C(=O)N3C[C@@H](CCl)c4c3cc(OC(=O)N(CCC(=O)N3CCN(C)CC3)C3CCCCC3)c3ccccc43)[nH]c2c(OC)c1OC | -86.8% (active)
29 | O=C(CSc1nc2sc3c(c2c(=O)n1-c1ccc(Cl)cc1)CCCC3)N/N=C/C=C/c1ccccc1 | -74.7% (active)
30 | CN1C(=O)/C(=C/c2ccco2)S/C1=N/c1nccs1 | 97.3% (inactive)
31 | CN1CCN(C(=O)Oc2cc3c(c4ccccc24)[C@H](CCl)CN3C(=O)c2cc3cc(OCCCN4CCC4)ccc3[nH]2)[C@H]2CSSC[C@H]21 | -65% (active)
32 | N#Cc1c(-c2ccc(F)cc2)nc(SCc2ccccc2)nc1N1CCNCC1 | -90.5% (active)
33 | CCCN(CCC)S(=O)(=O)c1ccc(C(=O)O)cc1.CCCN(CCC)S(=O)(=O)c1ccc(C(=O)O)cc1.[Cl][Pt+2][Cl].[NH2-].[NH2-] | -44.1% (active)
34 | COc1sc(/C=N/NC(=O)c2[nH]c3ccc(Br)cc3c2-c2ccccc2)cc1Cl | -41.9% (active)
35 | N#Cc1c(-c2ccc(F)cc2)nc(SCc2ccc(F)cc2)nc1N1CCNCC1 | -61.3% (active)
36 | Clc1ccc(CNc2nc(SCCN3CCOCC3)nc3c2cnn3CC(Cl)c2ccc(Br)cc2)cc1 (stereo not given) | 49.4% (inactive)
37 | COc1c(B(O)O)cc(F)cc1-c1nc2c(F)cc3[nH]ncc3c2c2c1CCCC2 | 5.45% (active)
38 | COc1ccc2[nH]c(O)c(N=Nc3nc(-c4ccc(Cl)cc4)cs3)c2c1 | -33.7% (active)
39 | N/C(=N\c1nc2ccc([N+](=O)[O-])cc2s1)NC(=O)Nc1ccccc1Cl | 44.6% (inactive)
40 | CN(C)c1ccc(/C=C/c2n(Cc3ccc4ccccc4c3)c3ccccc3[n+]2Cc2ccc3ccccc3c2)cc1 | -91.4% (active)

Reference: PubChem BioAssay (NCI)
